Experimental data taken from the supplement of paper PMC10646978.
± gives the standard deviation.

Legend:
Conditions in all cases: modulator concentration 10 µM
[1] = system: RAW-Dual (murine macrophage reporter line); test: NF-kB reporter (SEAP) activity fold change vs agonist alone; higher = enhanced NF-kB activity
Procedure, shortened: (§1)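 RAW-Dual murine macrophage reporter cells were plated at 50 000 per well in 384-well plates, pin-transferred compound to 10 μM final, and pre-incubated for 1 hour at 37 °C before a PRR agonist was added and the cells incubated overnight. NF-κB activity was read from supernatant SEAP with QUANTI-Blue at 620 nm absorbance, and IRF activity from Lucia luciferase with QUANTI-Luc by luminescence. Each signal was expressed as fold change by dividing by the mean agonist-only control on the same plate. Two replicate plates were averaged, with errors obtained by propagation.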

[2] = system: RAW-Dual (murine macrophage reporter line); test: IRF reporter (Lucia luciferase) activity fold change vs agonist alone; higher = enhanced IRF activity
Procedure, shortened: as §1

[3] = system: RAW-Dual (murine macrophage reporter line); test: viability score (confluency relative to resting cells, overnight) (fraction); higher = more viable, active = viable (0.7 or more)
Procedure, shortened: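 Compound was added at a final 10 μM to RAW-Dual macrophages in 384-well plates and left overnight. Confluency was imaged with IncuCyte, and two masks were generated in IncuCyte software over all imaged wells. Each viability score is confluency relative to resting cells, and a compound met the cutoff only when both masks were above 70% of resting cells.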

[4] = agonist: CpG ODN 1826 0.5 ug/mL

| Structure (SMILES) | NF-kB reporter [1, 4] | NF-kB reporter ([1]; agonist: LPS 0.1 ug/mL) | NF-kB reporter ([1]; agonist: MPLA […]) | IRF reporter ([2]; agonist: 3'3'-cGAMP 10 ug/mL) | IRF reporter ([2]; agonist: LPS 0.1 ug/mL) | IRF reporter ([2]; agonist: MPLA […]) | viability score [3] |
| --- | --- | --- | --- | --- | --- | --- | --- |
| O=C(C1=C(O)C(=O)N(c2nccs2)C1c1ccccc1)c1cc2ccccc2o1 (configuration not stated) | 0.928 ± 0.054 | 1.57 ± 0.12 | 0.97 ± 0.062 | 0.664 ± 0.026 | 0.967 ± 0.19 | 0.885 ± 0.082 | 0.997 (active) |
| COc1ccc2oc(=O)c(C(=O)Nc3ccc(C(=O)O)cc3)cc2c1 | 0.909 ± 0.054 | 1.02 ± 0.1 | 0.953 ± 0.08 | 1.08 ± 0.035 | 1.17 ± 0.11 | 0.959 ± 0.13 | 0.987 (active) |
| COc1ccc(C=Nn2cnnc2)cc1COc1cc(C)c(Cl)cc1C(C)C | 0.854 ± 0.088 | 0.761 ± 0.04 | 0.984 ± 0.095 | 1.21 ± 0.11 | 1.03 ± 0.06 | 1.3 ± 0.11 | 0.995 (active) |
| COc1ccc(C(O)CN2CCN(c3cccc(C)c3C)CC2)cc1OC (configuration not stated) | 0.724 ± 0.18 | 0.928 ± 0.095 | 0.95 ± 0.06 | 0.956 ± 0.054 | 0.873 ± 0.16 | 1.04 ± 0.12 | 0.997 (active) |
| CCOC(=O)C1C(=O)C=C(C)C(C(=O)OCC)C1c1ccc(Br)cc1 (configuration not stated) | 1.05 ± 0.083 | 1.01 ± 0.093 | 1.06 ± 0.07 | 1.17 ± 0.047 | 1.3 ± 0.17 | 1.25 ± 0.19 | 1 (active) |
| Oc1ccc(O)cc1 | 1.33 ± 0.2 | 0.586 ± 0.41 | 0.377 ± 0.093 | 0.459 ± 0.018 | 0.58 ± 0.41 | 0.211 ± 0.13 | 0.909 (active) |
| Cc1cc(OCC(=O)Nc2ccc(Cl)c(C(F)(F)F)c2)ccc1Cl | 0.934 ± 0.079 | 0.942 ± 0.056 | 1.24 ± 0.11 | 1.02 ± 0.051 | 1.7 ± 0.1 | 1.83 ± 0.19 | 0.971 (active) |
| CCN(CC)c1ccc(C=NNC(=O)c2ccncc2)cc1 | 1.16 ± 0.11 | 0.926 ± 0.12 | 1.05 ± 0.06 | 0.676 ± 0.12 | 0.948 ± 0.058 | 1.11 ± 0.076 | 0.991 (active) |
| COc1ccc(CNCc2cccc3ccccc23)c(OC)c1 | 0.108 ± 0.013 | 0.586 ± 0.065 | 0.607 ± 0.063 | 0.968 ± 0.076 | 1.21 ± 0.12 | 1.36 ± 0.22 | 0.354 (inactive) |
| COc1ccc(OC)c(C=NNC(=O)c2cc(C)oc2C)c1 | 0.912 ± 0.16 | 0.925 ± 0.098 | 0.877 ± 0.067 | 0.936 ± 0.044 | 1.26 ± 0.22 | 1.25 ± 0.2 | 0.566 (inactive) |
| CCC(=O)Nc1ccc(S(=O)(=O)NCC2CCN(c3ncc(F)cn3)CC2)c(C)c1 | 1.06 ± 0.096 | 1.2 ± 0.096 | 1.04 ± 0.065 | 1.79 ± 0.1 | 1.21 ± 0.11 | 1.08 ± 0.093 | 0.986 (active) |
| COc1ccc(CNS(=O)(=O)c2ccc3ccccc3c2)cc1 | 0.795 ± 0.074 | 0.899 ± 0.079 | 1.13 ± 0.11 | 0.974 ± 0.052 | 1.49 ± 0.11 | 1.7 ± 0.17 | 0.972 (active) |
| OCCN1CCN(CCCN2c3ccccc3C=Cc3ccccc32)CC1 [Prestw-1456] | 0.862 ± 0.066 | 1 ± 0.082 | 1.37 ± 0.053 | 0.807 ± 0.029 | 1.06 ± 0.049 | 1.49 ± 0.18 | 0.904 (active) |
| CC(C)NCC(O)COc1ccc(CCOCC2CC2)cc1.Cl (configuration not stated) | 0.952 ± 0.13 | 1.2 ± 0.25 | 0.968 ± 0.068 | 0.907 ± 0.032 | 1.57 ± 0.17 | 1.31 ± 0.1 | 0.981 (active) |
| CCOC(=O)[C@@H](N)Cc1ccc(-c2cc(O[C@H](c3ccc(Cl)cc3-n3ccc(C)n3)C(F)(F)F)nc(N)n2)cc1.O=C(O)CNC(=O)c1ccccc1 | 0.504 ± 0.06 | 0.512 ± 0.053 | 0.937 ± 0.11 | 0.734 ± 0.043 | 0.787 ± 0.026 | 3.54 ± 0.34 | 0.119 (inactive) |
| O=C(NCc1nc(C2CCCCC2)cs1)c1ccc(F)cc1 | 0.898 ± 0.05 | 1.16 ± 0.11 | 0.918 ± 0.047 | 1.03 ± 0.063 | 1.26 ± 0.094 | 1.1 ± 0.09 | 0.931 (active) |
| CN(C)C(CNC(=O)NCc1ccc(Cl)cc1)c1ccc2c(c1)CCO2 (configuration not stated) | 0.616 ± 0.1 | 1.17 ± 0.091 | 0.937 ± 0.1 | 0.854 ± 0.026 | 1.2 ± 0.23 | 1.4 ± 0.14 | 1 (active) |
| CCOc1cccc2sc(N(CCCN(C)C)C(=O)c3ccc(Cl)s3)nc12.Cl | 0.938 ± 0.042 | 1.06 ± 0.19 | 0.898 ± 0.12 | 0.747 ± 0.093 | 0.989 ± 0.26 | 0.954 ± 0.38 | 0.917 (active) |

| Structure (SMILES) | NF-kB reporter [1, 4] | NF-kB reporter ([1]; agonist: LPS 0.1 ug/mL) | NF-kB reporter ([1]; agonist: MPLA […]) | IRF reporter ([2]; agonist: 3'3'-cGAMP 10 ug/mL) | IRF reporter ([2]; agonist: LPS 0.1 ug/mL) | IRF reporter ([2]; agonist: MPLA […]) | viability score [3] |
| --- | --- | --- | --- | --- | --- | --- | --- |
| O=C(CCC(=O)NN=Cc1ccc(O)cc1)NN=Cc1ccc(O)cc1 | 0.915 ± 0.073 | 0.963 ± 0.062 | 0.947 ± 0.036 | 0.973 ± 0.12 | 0.974 ± 0.04 | 0.787 ± 0.085 | 1 (active) |
| Cc1ccc(C(=O)NC(=S)Nc2nc(-c3cccc([N+](=O)[O-])c3)cs2)cc1C | 1.02 ± 0.12 | 0.98 ± 0.16 | 0.977 ± 0.036 | 0.931 ± 0.17 | 1.08 ± 0.094 | 1.12 ± 0.13 | 1 (active) |
| COc1ccc(-n2cnc3cc(NC(C)=O)ccc32)cc1 | 0.978 ± 0.18 | 0.973 ± 0.089 | 0.885 ± 0.07 | 0.861 ± 0.025 | 1.19 ± 0.15 | 1.14 ± 0.12 | 1.01 (active) |
| O=C(C=Cc1ccccc1)NC(NC(=S)Nc1cccc2cccnc12)C(Cl)(Cl)Cl (configuration not stated) | 0.507 ± 0.089 | 0.575 ± 0.067 | 0.624 ± 0.048 | 0.452 ± 0.027 | 1.01 ± 0.1 | 1.13 ± 0.25 | 1.01 (active) |
| Cc1ccc(CNC(=O)C(=O)NC2CCCCC2)cc1 | 1 ± 0.094 | 0.956 ± 0.11 | 0.963 ± 0.091 | 0.97 ± 0.025 | 1.46 ± 0.2 | 1.11 ± 0.21 | 1.01 (active) |
| Cc1cc(C)nc(NS(=O)(=O)c2ccc(NC(=O)C=Cc3cccc4ccccc34)cc2)n1 | 1.14 ± 0.091 | 1.14 ± 0.083 | 1.17 ± 0.091 | 0.248 ± 0.026 | 1.21 ± 0.12 | 1.04 ± 0.17 | 0.956 (active) |
| CCOc1cc([C@@H](CS(C)(=O)=O)N2C(=O)c3cccc(NC(C)=O)c3C2=O)ccc1OC | 2.72 ± 0.66 | 0.969 ± 0.058 | 1.69 ± 0.15 | 1.01 ± 0.048 | 1.05 ± 0.12 | 1.14 ± 0.15 | 0.977 (active) |
| CC1Cc2ccccc2N1C(=O)c1cc2n(n1)CCCO2 (configuration not stated) | 0.962 ± 0.076 | 0.949 ± 0.06 | 1.09 ± 0.12 | 0.903 ± 0.054 | 1.39 ± 0.082 | 1.44 ± 0.15 | 0.985 (active) |
| COC(=O)C1=C(C)N(c2ccc(F)cc2)C(=O)C1 | 1 ± 0.092 | 0.811 ± 0.08 | 0.813 ± 0.071 | 0.516 ± 0.025 | 0.865 ± 0.068 | 0.505 ± 0.065 | 1.01 (active) |
| Cc1nc(C(=O)NCC(=O)O)c(O)c2ccc(Oc3ccccc3)cc12 | 0.856 ± 0.12 | 1.05 ± 0.39 | 0.94 ± 0.053 | 0.925 ± 0.04 | 1.09 ± 0.25 | 0.97 ± 0.28 | 0.996 (active) |
| COc1ccc(-c2coc3cc(O)ccc3c2=O)cc1 | 0.956 ± 0.29 | 1.1 ± 0.1 | 0.992 ± 0.13 | 0.904 ± 0.034 | 1.06 ± 0.1 | 1.05 ± 0.17 | 1.01 (active) |
| O=C1OC(=O)C2C3CCC(O3)C12 (configuration not stated) | 1.66 ± 0.13 | 1.45 ± 0.15 | 2.06 ± 0.2 | 1.77 ± 0.076 | 1.65 ± 0.22 | 1.72 ± 0.38 | 0.94 (active) |
| CCOC(=O)N1CCC(=C2c3ccc(Cl)cc3CCc3cccnc32)CC1 | 1.07 ± 0.24 | 1.09 ± 0.21 | 0.953 ± 0.053 | 0.725 ± 0.04 | 1.06 ± 0.097 | 1.33 ± 0.29 | 0.989 (active) |
| CCc1cc(=O)oc2c(C)c(OCC(=O)c3ccc(OC)cc3)ccc12 | 0.804 ± 0.066 | 0.837 ± 0.039 | 1.06 ± 0.11 | 0.925 ± 0.062 | 1.45 ± 0.084 | 1.62 ± 0.14 | 1.01 (active) |
| O=c1[nH]cnc2ccccc12 | 0.416 ± 0.14 | 0.159 ± 0.013 | 0.215 ± 0.019 | 0.133 ± 0.013 | 0.378 ± 0.098 | 0.0913 ± 0.014 | 0.561 (inactive) |
| COc1cc2c(Oc3ccc4[nH]c(C)cc4c3F)ncnc2cc1OCCCN1CCCC1 | 0.607 ± 0.097 | 1.03 ± 0.052 | 1.09 ± 0.11 | 0.927 ± 0.043 | 1.22 ± 0.082 | 1.35 ± 0.12 | 1 (active) |
| O=C(NC(Cc1cc(=O)[nH]c2ccccc12)C(=O)O)c1ccc(Cl)cc1 (configuration not stated) | 1.4 ± 0.19 | 1.19 ± 0.21 | 0.968 ± 0.055 | 0.918 ± 0.03 | 1.32 ± 0.16 | 1.09 ± 0.16 | 0.992 (active) |
| CCOC(=O)C1=C(C)NC(C)=C(C(=O)OCC)C1c1ccccc1/C=C/C(=O)OC(C)(C)C | 1.04 ± 0.15 | 1.14 ± 0.3 | 1.14 ± 0.26 | 0.586 ± 0.032 | 1.39 ± 0.29 | 1.15 ± 0.086 | 0.965 (active) |
